Out of some 67,000 compounds screened, about 300 (0.45%) showed an effect of 50% or more. The sample holds strong results, similar compounds and a random draw of the others, so the mix is not that of the screen.

Sequence of Polyketide synthase Pks13 (Mycobacterium tuberculosis (strain ATCC 25618 / H37Rv)) (I6X8D2 whole entry): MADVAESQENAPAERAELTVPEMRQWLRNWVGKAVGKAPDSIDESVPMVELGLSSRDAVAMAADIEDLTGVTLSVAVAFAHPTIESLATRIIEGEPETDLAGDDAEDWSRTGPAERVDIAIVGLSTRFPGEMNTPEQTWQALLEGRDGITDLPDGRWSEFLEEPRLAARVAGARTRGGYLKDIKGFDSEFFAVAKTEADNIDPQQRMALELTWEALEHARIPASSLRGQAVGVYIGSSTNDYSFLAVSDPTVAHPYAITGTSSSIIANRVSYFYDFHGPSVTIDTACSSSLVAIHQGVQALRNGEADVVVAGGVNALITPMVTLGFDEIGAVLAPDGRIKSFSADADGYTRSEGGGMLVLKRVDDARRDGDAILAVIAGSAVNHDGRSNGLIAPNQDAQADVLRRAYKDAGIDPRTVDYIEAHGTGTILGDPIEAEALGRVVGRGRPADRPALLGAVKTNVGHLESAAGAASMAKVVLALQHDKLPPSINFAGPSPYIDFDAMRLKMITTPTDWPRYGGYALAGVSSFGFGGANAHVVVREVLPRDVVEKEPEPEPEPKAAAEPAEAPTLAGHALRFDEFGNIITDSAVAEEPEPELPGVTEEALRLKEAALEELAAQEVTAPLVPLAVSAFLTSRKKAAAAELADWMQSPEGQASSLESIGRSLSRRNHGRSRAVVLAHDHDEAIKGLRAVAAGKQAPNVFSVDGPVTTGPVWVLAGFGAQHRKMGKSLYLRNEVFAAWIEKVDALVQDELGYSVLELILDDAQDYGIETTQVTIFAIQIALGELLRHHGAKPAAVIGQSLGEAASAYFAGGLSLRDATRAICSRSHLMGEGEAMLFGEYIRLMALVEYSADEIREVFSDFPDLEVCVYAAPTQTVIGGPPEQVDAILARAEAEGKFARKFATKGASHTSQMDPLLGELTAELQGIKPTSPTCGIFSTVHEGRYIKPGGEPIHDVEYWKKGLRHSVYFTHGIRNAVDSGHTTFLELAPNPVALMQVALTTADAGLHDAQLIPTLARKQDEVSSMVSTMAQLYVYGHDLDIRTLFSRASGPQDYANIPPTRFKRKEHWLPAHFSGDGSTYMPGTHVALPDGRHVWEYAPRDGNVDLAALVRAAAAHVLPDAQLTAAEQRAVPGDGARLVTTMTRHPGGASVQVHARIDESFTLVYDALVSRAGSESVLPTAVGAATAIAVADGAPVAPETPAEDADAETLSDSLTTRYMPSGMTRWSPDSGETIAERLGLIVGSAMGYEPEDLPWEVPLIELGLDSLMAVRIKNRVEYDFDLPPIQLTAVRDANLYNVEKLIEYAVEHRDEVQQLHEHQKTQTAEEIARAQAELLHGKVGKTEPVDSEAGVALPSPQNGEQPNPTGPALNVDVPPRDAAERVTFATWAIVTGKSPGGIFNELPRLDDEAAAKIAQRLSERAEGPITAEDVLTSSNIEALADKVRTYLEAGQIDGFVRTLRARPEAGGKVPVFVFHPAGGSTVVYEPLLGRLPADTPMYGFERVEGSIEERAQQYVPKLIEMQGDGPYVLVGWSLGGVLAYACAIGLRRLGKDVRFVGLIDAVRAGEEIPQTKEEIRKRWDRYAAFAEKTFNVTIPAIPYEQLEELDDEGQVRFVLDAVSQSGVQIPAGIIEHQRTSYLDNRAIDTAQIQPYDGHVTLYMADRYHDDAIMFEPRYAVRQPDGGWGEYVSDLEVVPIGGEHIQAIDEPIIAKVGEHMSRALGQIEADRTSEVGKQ

The test has as its target Polyketide synthase Pks13 (Mycobacterium tuberculosis (strain ATCC 25618 / H37Rv)) (UniProt I6X8D2). The test is described as follows: Mycobacterium tuberculosis Polyketide synthase 13 Thioesterase (PKS13). Further details: scale not given: in the data most compounds retested in dose-response had high values. The format is functional. The following applies: 30 µM.
On to `CC(C)CCN1CCc2cc(C(=O)N(C)C)c(NCC3CC3)nc2CC1`, for which the Percent Effect came out at -8.68%.

Consider `c1cncc(CO[C@H]2CC[C@H]3[C@@H]2OCCN3C2CCOCC2)c1`, for which the Percent Effect was 2.72%.

For the molecule `c1cncc(OC[C@]23COC[C@H]2CN(Cc2nccs2)C3)c1`, the Percent Effect is -6.85%. As to `COc1ccc(-c2cc(C3CC3)c(C#N)c(N)n2)cc1F`, the Percent Effect is -126%. For `Cc1noc([C@@H]2CCO[C@@H]3CCN(Cc4cccs4)C[C@@H]32)n1`, the Percent Effect was 2.92%.

As for `CC(C)N(CC(N)=O)C(=O)c1cnc(-c2ccc3c(c2)OCO3)s1`, the Percent Effect worked out at 71.9%. `CN(C)c1ccc(C(=O)N2CCN(CC(C)(C)O)CC2)nn1`: the Percent Effect was -26.8%. Turning to `Cc1nc(-c2ccc(Cl)s2)sc1C(=O)NC(C)(C)C(N)=O`, the Percent Effect turned out to be 59.7%. For `COc1ccc(C2(C(=O)N3CC[C@@]4(O)CCNC[C@H]4C3)CCCC2)cc1` the value was -3.94%. As for `O=C(NCc1ccco1)[C@H]1C[C@H]2OCC[C@H]2N(S(=O)(=O)C2CC2)C1`, the figure is -7.99%; as for `O=C(NC[C@@H]1C[C@@H]2CN(C(=O)CO)C[C@H]2O1)c1ccsc1`, -53.3%; as for `COCC(=O)N1CC[C@H]2C[C@H](c3nnc(C4CC4)o3)O[C@@H]2C1`, -6.34%.

For the molecule `CC1(C(=O)NCc2cccnc2Oc2ccc(F)cc2F)CCCNC1` (centres undefined), the Percent Effect stood at -16.5%. As for `CS(=O)(=O)c1ccc(-c2cc(C3CC3)c(C#N)c(N)n2)cc1`, the figure is 62.7%. On to `CC(C)c1cc(N2CCC(N)CC2)n2nccc2n1`, for which the Percent Effect was determined as 61.4%. In the case of `CN(C)C(=O)C1CCN(c2cncc(-n3cccn3)n2)CC1`, the Percent Effect is 9.49%. As for `CC(C)(C)CCNc1nccc(-c2c[nH][nH]c2=O)n1`, the figure is 22.8%; as for `CCO[C@H]1CC[C@H]2[C@H]1OCCN2C(=O)c1nn(C)c2ccccc12`, -2.76%. As for `CN1CCCC[C@@H]2[C@H]1[C@@H](c1ccccc1)CCN2C(=O)c1ccncc1`, the figure is 37.2%; as for `CCS(=O)(=O)N1C[C@H]2CC[C@](O)(c3ccc(C)cc3)[C@H]2C1`, 8.05%.

For the molecule `CN(C)C[C@H]1OC[C@@H]2CCN(C(=O)c3ccc[nH]3)C[C@@H]21`, the Percent Effect was 11.4%. For `CN(C)c1ncc2c(n1)C1(CCN(Cc3cccnc3)C1)COC2` (centres undefined) the value was -30.2%; for `Cc1ccc(NC(=O)c2nc3c(s2)CCCN3C(=O)C2CC2)cn1`, 56.3%. For the molecule `O=C(OCC1CCCN(C(=O)c2ccccc2)C1)c1cscn1` (centres undefined), the Percent Effect was 10.2%. As to `Nc1nc2c(c(=O)[nH]1)CCN(C(=O)c1cccc3nccnc13)C2`, the Percent Effect is 2.77%. For `CCn1cc(-c2cc(-c3cc(CN(C)C)cs3)nc(N)c2C#N)c(C)n1` the value was 76.9%; for `Cc1cc(C)n(-c2nc(C(=O)NCCS(=O)(=O)N3CCCCC3)cs2)n1`, 16%; for `CNC(=O)c1cc2c(nc1NCC1CC1)CCN(S(=O)(=O)C1CC1)CC2`, -32.9%. For the molecule `CN(C)S(=O)(=O)N1CC[C@]2(O)CCN(c3ncccn3)C[C@@H]2C1`, the Percent Effect was 5.3%.

With `Cc1nc[nH]c1CN1CCN(C(=O)c2cccs2)[C@H]2CS(=O)(=O)C[C@H]21`, the Percent Effect is -7.55%. For `O=C1O[C@@H]2CN(c3ccncc3)C[C@@H]2N1CCCc1ccc(F)cc1`, the Percent Effect was determined as -35.8%. As for `CNC(=O)c1cc2c(nc1NCC(C)C)CCN(S(C)(=O)=O)CC2`, the figure is 51%.

`Cc1nn(C)cc1-c1ccnc(N(C)Cc2ccoc2)n1`: the Percent Effect worked out at 139%. Consider `NC(=O)CSc1nccc(-c2ccc3c(c2)OCO3)n1`, for which the Percent Effect is 59.5%. Consider `CCOc1cc(/C=C/c2ncc(C(=O)O)s2)cc(Br)c1O`, for which the Percent Effect was found to be 59.8%. As for `CN(Cc1cncnc1)[C@H]1CN(CC2CC2)[C@@H]2CCCO[C@@H]21`, the figure is -5.38%; as for `CN(C)C(=O)N1CCN(CCCc2ccccc2)[C@H]2CS(=O)(=O)C[C@H]21`, -15%; as for `CCc1[nH]c2c(CNc3cc(C)nc(NC)n3)cc(C)cc2c1C`, 5.91%.

Turning to `Cc1nc(CCNC(=O)NC(C)c2ccc3c(c2)OCCO3)cs1` (centres undefined), the Percent Effect is -9.04%. As for `CC(C)c1nc(CN2CCc3onc(-c4cccc(F)c4)c3C2)no1`, the figure is 91.2%; as for `Cc1cc(C)n(-c2cncc(NCCNC(=O)C(C)(C)C)n2)n1`, 27%; as for `CN1CCN(C(=O)[C@@H]2CCO[C@@H]3CCN(c4ncccn4)C[C@@H]32)CC1`, -7.46%. Regarding `COc1ccc(CN2C[C@H](OCC3CCOCC3)[C@H]3COC[C@H]32)cc1`, the Percent Effect is -3.35%. In the case of `CC(C)Nc1nc2c(cc1C(=O)NCC1CC1)CCN(C)CC2`, the Percent Effect was 90.8%.

`CCn1nc(C)cc1C(=O)N1C[C@@H]2C[C@@H](c3nnc(C)[nH]3)O[C@@H]2C1`: the Percent Effect was -31.5%. For `Cc1nn(C)c2c(=O)n(CC(=O)NC3CCCCC3)ccc12`, the Percent Effect was -9.58%. In the case of `O=C(c1cnccn1)N1CCN2C[C@H](Oc3cccnc3)C[C@H]2C1`, the Percent Effect is -12.6%. For `CN(C[C@@H]1CCC[C@@H]2CN(c3ncccn3)C[C@@H]21)C1CC1` the value was 75.8%; for `c1coc(CN2C[C@@H]3CCCO[C@@H]3[C@H](N3CCCC3)C2)c1`, -16.1%. As for `CCCN1C[C@H]2CC[C@@H]1CN(C(=O)Cc1c(C)nc(CC)[nH]c1=O)C2`, the figure is -18.4%; as for `CS(=O)(=O)N1C[C@@H]2CC[C@H](C1)N(CCC(=O)NCc1ccco1)C2`, -13.4%; as for `CCCN1CCN(C(=O)c2ccc(Cl)cn2)[C@H]2CS(=O)(=O)C[C@H]21`, 5.71%. As for `O=C(c1cc2c([nH]c1=O)CCC2)N1CCCC1c1ccc(F)cc1` (centres undefined), the figure is -4.09%; as for `Cc1cc(CNC(=O)[C@H]2CCCCN2C(=O)OC(C)(C)C)on1`, -8.92%; as for `CN(C)c1ccc(C(=O)NCc2ccc(N3CCOCC3)cc2)cn1`, -1.83%.

Take `Cc1ccc(N2CC[C@H]3OCC[C@@]3(C(=O)N3CCCO3)C2)nn1`: the Percent Effect was -34%. As for `CO[C@H]1CC[C@H]2[C@H]1OCCN2C(=O)c1ccc(C)nc1`, the figure is -32.1%; as for `Cc1noc([C@@]23CCO[C@@H]2CCN(Cc2scnc2C)C3)n1`, -8.64%. As to `COCCCC1CCN([C@@H]2c3ccccc3C3(CCNCC3)[C@H]2O)CC1`, the Percent Effect was -6.55%. As for `Cc1ccc(C)c(OC2CCN(C(=O)CNc3ccccc3Cl)CC2)c1`, the figure is 73.1%; as for `Cc1ccnc(OC[C@@]23CCO[C@@H]2CCN(S(C)(=O)=O)C3)n1`, -29.2%; as for `Cc1cc(F)ccc1C(=O)N1C[C@@H]2COC[C@]2(CN(C)C)C1`, -28.5%. As for `CC(=O)N1CCO[C@@H]2CN(C(=O)c3ccccc3)CC[C@@H]2C1`, the figure is 7.28%; as for `O=C(c1ccco1)N1CCO[C@@H]2CN(c3ccccc3)CC[C@@H]2C1`, -28.4%. For `Cc1nc(-c2ccc(Cl)s2)sc1C(=O)N(C)CC(N)=O` the value was 88.9%; for `CCc1ccc(CN2CCN(Cc3ncc[nH]3)[C@H]3CS(=O)(=O)C[C@H]32)nc1`, -7.95%; for `Cc1ccc(NC(=O)c2nc3c(s2)CCCN3C(C)C)cn1`, -9.2%.

As for `CCOc1cc(/C=C/c2ncc(C(=O)O)s2)cc(Br)c1OC`, the Percent Effect is 17.1%.

`O=C(c1cc2cc(F)ccc2[nH]1)N1CCC(Nc2cccnn2)CC1`: the Percent Effect is -12.9%. For `CN1CCN(Cc2nc3ccccc3[nH]2)[C@H]2CS(=O)(=O)C[C@H]21` the value was -21.3%.

Consider `CNC(=O)[C@H]1C[C@@H]2CN(S(=O)(=O)c3ccc(OC)cc3)C[C@@H]2N1C`, for which the Percent Effect is -0.271%. For `CCS(=O)(=O)N1CC[C@H]2OCC[C@@]2(c2nnc(C)o2)C1`, the Percent Effect is -32.8%. For `CC(C)c1cc(C(F)(F)F)n2nc(CCC(=O)O)nc2n1` the value was 5.23%; for `Cc1cccc(NC(=O)c2[nH]nc(C(C)C)c2Br)n1`, 73.4%. Take `CN(Cc1cncnc1)[C@@H]1CN(Cc2ccco2)C[C@@H]2CCCO[C@@H]21`: the Percent Effect was -4.7%. In the case of `Cc1ccc(C(=O)NC(C)CN2CCCC2=O)c(=O)[nH]1` (centres undefined), the Percent Effect turned out to be -2.59%.

For `Cc1cccc(CN2C[C@@H](NC(=O)C3CCC3)[C@H]3COC[C@H]32)n1`, the Percent Effect is -33.3%. In the case of `N#Cc1nccnc1N1CCC(CSc2ccccc2)C1` (centres undefined), the Percent Effect is 53.9%. `c1csc(-c2noc(CCCN3CCCC3Cn3cccn3)n2)c1` (centres undefined): the Percent Effect stood at -2.79%. Consider `CCS(=O)(=O)N1CCc2cc(C(=O)NC)c(NCC(C)C)nc2CC1`, for which the Percent Effect is -68.6%. As for `N#Cc1cnn(-c2ccc(C(=O)N(C3CCCCC3)C3CC3)cc2)c1N`, the figure is -18%. With `Cc1nc(COC[C@@]23CCC[C@@H]2CN(CC2CCOCC2)C3)cs1`, the Percent Effect is -23.1%. With `CCn1c(SCC(=O)N2CCOCC2)nc2cc(C)[nH]c2c1=O`, the Percent Effect was 11.1%. As for `COc1cccc(N2CCN(C(=O)C(O)c3cccc(Cl)c3)CC2=O)c1` (centres undefined), the Percent Effect is -13.9%. As for `COc1cc2nc(NCc3scnc3C)nc(N)c2cc1OC`, the figure is 12.1%; as for `CN(C)C(=O)c1nnc2ccc(N3CCOCC3)cc2n1`, 11.7%; as for `CCS(=O)(=O)N1C[C@H]2CN(Cc3ccc(OC)cc3)C(=O)[C@H]2C1`, -7.48%. As for `CC(C)N(CCC#N)C(=O)c1cnc(-c2ccc3c(c2)OCO3)s1`, the figure is 46.5%; as for `COc1cccc(-c2noc(-c3ccc(NCCCO)nc3)n2)c1OC`, 40.8%. In the case of `O=C(c1ccc(COc2ccccc2Cl)o1)N1N=CCC1(O)C(F)(F)F` (centres undefined), the Percent Effect stood at 37.5%. For `CC(=O)N1[C@@H](C(=O)NCC2CC2)C[C@@H]2CN(Cc3ccco3)C[C@@H]21` the value was -5.84%; for `CCOC1CCN(CCc2nc(-c3cccc(Cl)c3)no2)CC1`, 8.68%; for `O=C1CC(c2cccc(Cl)c2)c2snc(C(=O)O)c2N1` (centres undefined), -0.952%.

Consider `COCc1noc(-c2ccc(N(C)Cc3cc(C)no3)nc2)n1`, for which the Percent Effect was -8.23%. As for `CCc1nc(C)c(C(=O)N2C[C@H]3CC[C@@H]2CN(S(=O)(=O)N(C)C)C3)s1`, the figure is -18.5%; as for `Cn1cnc(-c2nc(C(=O)NCC3CCCO3)c3ccccn23)c1` (centres undefined), 5.5%; as for `Cc1ccc(N2CC[C@H]3C[C@H](C(=O)NCc4ccco4)O[C@@H]3C2)cc1`, -20.4%. Consider `CCOc1cc(C(=O)n2cc(C)cn2)cc(OCC)c1OCC`, for which the Percent Effect was 53.3%. As for `O=S(=O)(c1c(N2CCCCC2)ccc2nonc12)N1CCCCC1`, the figure is 51.7%; as for `CC(C)c1ncc2c(n1)CN(CC1CCCCO1)CC2` (centres undefined), -18.6%; as for `CCOCCN1CCN([C@@H]2c3ccccc3C3(CCNCC3)[C@H]2O)CC1`, 82.6%.

For `Cn1c(NCC(=O)N2CCCCC2)c(C#N)c(=O)n(C)c1=O`, the Percent Effect was -9.87%. With `CN(C)C(=O)CN1C[C@@H]2CC[C@H](C1)N(C(=O)Cc1ccccc1Cl)C2`, the Percent Effect is -15.3%.

As to `Cc1noc(C)c1C(=O)N1CCCCC1c1cc(C)n2ccnc2n1` (centres undefined), the Percent Effect was -1.89%. As to `CCC[C@H]1CN(S(C)(=O)=O)C[C@@H]1NC(=O)COC(C)C`, the Percent Effect is -31%. For `COC[C@H]1CNC(=O)[C@@H]2CCN(Cc3ccc(F)cc3)CC[C@H]12` the value was -30.6%; for `O=C([C@H]1COC[C@H]2CN(C3CCCC3)C[C@H]21)N1CCCCO1`, -0.965%. `Cc1ncc(C(=O)OCC2CCN(c3ccccc3)C2)s1` (centres undefined): the Percent Effect came out at 39.2%.

As for `COCCNC(=O)c1cc(-c2cc[nH]n2)n2ccccc12`, the Percent Effect was determined as 47.6%.

Values taken from ChEMBL document CHEMBL3988442, “University of Dundee, Small-Polar-MMV Screening Library” (2021).
